# Assay outcomes (PubChem BioAssay)
# In the library only some 22% were active in any assay of this set; here they are far more common.
# Shiga inhibitor: Shiga toxin inhibition. Vero cells, Shiga toxin protein synthesis inhibition reporter. inhibition, % at 38.7 µM. hit rate 9.2% among 290,000; in the data active = inhibition mostly above about 28%, no sharp cut-off; inactive = mostly below about 43%; also: 0% is about no effect
# Pf growth 96h: P. falciparum growth inhibition at 96 hour, primary screen for plastid delayed-death inhibitors; P. falciparum luciferase reporter growth, 96 h; Potency, µM (series often up to 28.7 µM), for inactives: at the highest dose activity change, negative = inhibition, hits mostly inhibitors; hit rate 6.9% among 320,000; also: potency is read from the fitted curve at half-maximal effect; % is scaled to controls: 0 for no effect and ±100 for the full control effect
#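 Erythrocytes infected with luciferase-expressing P. falciparum were dispensed at 2% hematocrit and 0.05% parasitemia (final), then incubated with compounds 96 hours at 37 C in 5% CO2. Luminescence after detection reagent addition reported growth.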
# LmPK inh: inhibitors of Leishmania mexicana pyruvate kinase; Q27686; purified LmPK, Kinase-Glo ATP luminescence, 1 h; Potency, µM (highest dose often 57.5 µM), inactives show top-dose activity change, negative = inhibition, hits mostly inhibitors; hit rate 0.37% among 290,000; also: potency is read from the fitted curve at half-maximal effect; % is scaled to controls: 0 for no effect and ±100 for the full control effect
# Target sequence (Q27686 whole entry, looked up): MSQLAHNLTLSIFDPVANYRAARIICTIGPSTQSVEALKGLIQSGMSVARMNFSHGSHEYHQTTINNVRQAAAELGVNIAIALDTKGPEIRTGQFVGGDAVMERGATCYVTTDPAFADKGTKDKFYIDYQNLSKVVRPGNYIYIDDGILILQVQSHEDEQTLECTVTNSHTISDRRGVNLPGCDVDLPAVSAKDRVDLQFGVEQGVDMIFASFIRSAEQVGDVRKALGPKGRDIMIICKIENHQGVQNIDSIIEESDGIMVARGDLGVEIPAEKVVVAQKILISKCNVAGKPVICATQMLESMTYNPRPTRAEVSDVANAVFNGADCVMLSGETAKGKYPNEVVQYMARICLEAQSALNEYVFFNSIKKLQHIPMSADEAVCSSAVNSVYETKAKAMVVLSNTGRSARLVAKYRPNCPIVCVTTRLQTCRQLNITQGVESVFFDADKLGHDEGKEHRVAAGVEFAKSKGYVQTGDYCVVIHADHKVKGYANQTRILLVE
#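 Purified LmPK (0.1 nM) converted ADP (0.1 mM) to ATP with PEP (0.5 mM) in imidazole buffer pH 7.2 with KCl and MgCl2, 1 h at room temperature. ATP was read by Kinase-Glo luminescence; data normalized to uninhibited and no-enzyme controls.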
# Cycloheximide cs: counter-screen for Shiga toxin inhibitors: cycloheximide protein synthesis inhibition. cell reporter, cycloheximide protein synthesis inhibition counterscreen. hit rate 12% among 300,000. AID 2314. max response, %; in the data active = max response mostly above about 13%, no sharp cut-off; inactive = mostly below about 14%; also: read at 38.3 µM for the half of the compounds with a filed dose; 0% is about no effect
# Pf growth 48h: P. falciparum growth inhibition at 48 hours (one generation); Potency, µM (top dose mostly 28.7 µM), for the others: at the top dose activity change, negative = inhibition, hits mostly inhibitors; hit rate 5.9% among 310,000; P. falciparum luciferase growth in erythrocytes, 48 h; AID 504832; also: potency is read from the fitted curve at half-maximal effect; % is scaled to controls: 0 for no effect and ±100 for the full control effect
#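 Here the parasites carry a stable luciferase gene and grow inside erythrocytes in Albumax-based RPMI medium with compound for one erythrocytic cycle. Activity is scored as loss of luminescent signal.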
# * marks the source's active call; other numbers are inactive results; ? = inconclusive; · = not tested or not shown. Unless noted, calls follow the shape of the dose curve; as a rule, active = well fitted inhibition curve with a large enough effect; inconclusive = small, poorly fitted or top-dose-only effect, or another doubt; inactive = no such curve, though single readings can be large or run the other way.
SMILES,Shiga inhibitor,Pf growth 96h,LmPK inh,Cycloheximide cs,Pf growth 48h
CCCN1CCN(CCCNC(=O)Cn2nc(C)n3c(cc4cc(F)ccc43)c2=O)CC1,-6.5,27.7%,1.3%,6.6,35.8%
COc1ccc(NC(=O)/C=C/c2ccccc2)c([N+](=O)[O-])c1,126.1*,?,1.3%,65.2*,76.0%
CCCn1c(N2CCN(Cc3cccc(C)c3)CC2)nc2c1c(=O)[nH]c(=O)n2C,-6.5,1.85µM*,6.6%,-2.8,·
Cc1ccc(NC(=O)Cn2ccnc2)cc1C,-13.5,37.8%,-4.7%,7.3,?
COc1ccc2c(c1)oc(=O)c1c3ccccc3[nH]c21,56.5*,?,-29.2%,62.5*,?
O=C(O)CCC(=O)Nc1ccc(Cc2ccc(NC(=O)CCC(=O)O)cc2)cc1,-9.2,10.5%,-5.1%,-1.5,11.0%
CC(C)(C)NC(=O)NC(=O)CN1CCN(C(c2ccccc2)c2ccccc2)CC1,1.0,?,2.3%,5.4,?
Cc1ccc(NC(=O)COC(=O)c2ccccc2Cl)cc1S(=O)(=O)N(C)C,70.8*,0.0%,14.6%,32.1*,?
O=C(CSc1nc2[nH]ncc2c(=O)[nH]1)Nc1ccccc1F,·,-5.4%,·,·,?
Cc1ccc(S(=O)(=O)N(C)Cc2nc(-c3ccccn3)no2)cc1,-15.3,·,-8.0%,-2.5,2.9%
CCN(CC)S(=O)(=O)c1cc(C(=O)Nc2cc(C)on2)c(Cl)cc1Cl,-12.5,?,-8.9%,1.3,-19.6%
O=C(Nc1ccc(Cl)cc1Cl)c1ccc2ncsc2c1,77.7*,119.7%,3.4%,40.7*,100.5%
COc1ccc(CCNC(=O)CC2C(=O)NCCN2CC(C)(C)C)cc1 (centres undefined),-17.5,-14.7%,-1.1%,-1.1,-13.9%
COc1cc(C2Nc3c(F)cccc3C3C=CCC32)cc(Br)c1OC (centres undefined),18.5,4.3%,4.2%,-1.3,9.28µM*
O=C(O)CC1(CC(=O)Nc2ccccc2N2CCOCC2)CCCC1,-5.8,52.0%,6.2%,0.4,62.4%
CCCc1cc(=O)[nH]c(SCC(=O)N(C)C2CCCCC2)n1,·,-24.4%,·,·,?
CC1(C)COC(/C=C/c2cccc([N+](=O)[O-])c2)=N1,65.0*,-31.1%,-7.0%,34.4*,?
O=C(Cn1cnc2ccccc21)N/N=C/c1cccs1,-6.3,-3.7%,0.5%,6.9,-3.7%
COc1cccc(NC(=O)CN(C)C(=O)c2ccc(NC(=O)CC3SC(N4CCCCC4)=NC3=O)cc2)c1 (centres undefined),·,-6.4%,·,·,?
O=S(=O)(c1cccc(C(F)(F)F)c1)N1CCC(c2cc(-c3cccc4ccccc34)n[nH]2)CC1,-3.1,10.4µM*,0.4%,-7.2,?
C=C(C)Cn1c(N2CCC(Cc3ccccc3)CC2)nc2c1c(=O)[nH]c(=O)n2C,-3.1,?,4.4%,-4.3,13.1µM*
CCOC(=O)N/N=C/c1ccc(OC)c(O)c1,69.3*,?,-0.6%,32.9*,53.5%
Cn1cc([N+](=O)[O-])c(C(=O)Nc2nc(-c3ccc(Cl)cc3)cs2)n1,-40.7,0.0%,4.5%,17.2*,41.0%
Cc1nn(CC(=O)Nc2cccnc2)c(=O)c2ccccc12,-15.3,29.6%,-0.6%,-5.0,-4.8%
COC(=O)COc1ccc(Cl)cc1C1Nc2ccccc2C(=O)N1c1ccc(OC)cc1 (centres undefined),15.5,72.6%,7.3%,12.1,23.6%
SMILES,Shiga inhibitor,Pf growth 96h,LmPK inh,Cycloheximide cs,Pf growth 48h
COC(=O)c1ccc(CSc2nc3ccccc3s2)o1,47.9*,0.0%,-0.3%,55.6*,72.2%
CCOC(=O)CC(=O)CSc1nc2ccccc2c(=O)n1-c1ccc(C(=O)NCCOC)cc1,-12.1,?,8.5%,0.8,5.22µM*
Cc1ccc2nc(C(C)O)[nH]c2c1 (centres undefined),-6.4,-3.2%,-4.5%,2.2,8.8%
O=C1CC(=O)N(c2ccccc2)C(=O)N1c1ccccc1,17.8,?,-6.9%,16.9*,30.1%
Cc1ccc(F)cc1NC(=O)COC(=O)C1CCN(c2ccc(C(F)(F)F)cn2)CC1,·,50.1%,·,·,38.1%
COc1ccc(S(=O)(=O)N2CCCOC2CNC(=O)C(=O)NCc2cccnc2)cc1 (centres undefined),-17.6,2.0%,-14.5%,-3.5,-4.9%
COc1ccc(C(CNC(=O)c2ccc(S(=O)(=O)Nc3ccc(F)cc3)cc2)N(C)C)cc1 (centres undefined),-4.0,?,-2.6%,-2.4,?
CSCCOC(=O)C1=C(C)Nc2ccc(C)cc2S1,7.0,?,-2.8%,13.8*,·
Cc1occc1C(=O)N=Nc1c(O)[nH]c2ccc(Br)cc12,74.8*,4.15µM*,-16.4%,32.9*,139.0%
CCCCN(C(=O)CSCc1c(C)noc1C)c1c(N)n(CCCC)c(=O)[nH]c1=O,·,6.8%,·,·,?
OCCN1CCN(Cc2cc(Cl)c3cccnc3c2O)CC1,-12.4,?,2.6%,-2.6,·
FC(F)(F)c1cccc(CNC2CCN(Cc3ccccc3)CC2)c1,-9.9,?,-5.2%,-2.7,2.62µM*
O=c1c2cc(NC(=S)NC3CCCCC3)ccc2nc2n1CCCCC2,11.6,?,1.8%,2.3,?
NC(=O)c1c(NC(=O)C2COc3ccccc3O2)sc2c1CCN(Cc1ccccc1)C2 (centres undefined),-12.2,-12.1%,-2.4%,-0.8,-14.5%
O=C(Nc1ccc2c(c1)OCO2)c1cc2ncc(Br)cn2n1,7.5,11.0%,-3.2%,17.5,54.2%
O=C(CCl)Nc1cn(-c2ccccc2)nc1-c1ccc(F)cc1,18.5,?,0.7%,24.2*,-29.8%
COc1ccc(C(=O)Nc2ccc3oc(-c4cccnc4)nc3c2)cc1OC,3.3,?,4.7%,5.9,?
Cc1cc(-c2ccc(C)c(S(=O)(=O)NCC3CCN(Cc4cccc(F)c4)CC3)c2)on1,8.1,?,2.9%,-0.9,9.28µM*
Oc1c(C2=NCCNC(C(F)(F)F)=C2)ccc2ccccc12,69.6*,20.7%,-3.3%,38.4*,74.8%
CCOC(=O)c1sc(=NC(=O)c2ccc(OC)c(OC)c2)n(C)c1C,85.5*,10.4%,-0.9%,37.2,9.4%
COc1cc(C(=O)NCC(c2ccco2)N2CCOCC2)cc(OC)c1OC (centres undefined),·,5.1%,·,·,?
Oc1ccccc1C1CC(c2cccs2)=NC(c2cccc(Br)c2)N1 (centres undefined),70.5*,2.62µM*,-0.5%,42.2*,?
